Data taken from PubChem BioAssay (NCATS).
Results filed as inconclusive are left out. Activity calls are given as the source filed them. Calls come from the whole dose curve; as a rule, active = well fitted curve in the direction sought with a large enough effect; inconclusive = small, poorly fitted or top-dose-only effect, or another doubt; inactive = no such curve, though single readings can be large; an effect the other way counts as inactive or inconclusive.

How the values were obtained:
[1] = biological target: Calcium and integrin-binding protein 1 (Homo sapiens) (UniProt Q99828); assay: Primary qHTS for Identification of Calcium Integrin Binding Protein 1 (CIB1) Competitor (AID 1508620); conditions: CIB1-GST / FITC-alphaIIb peptide fluorescence polarization; series mostly up to 57.7 µM;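 note: GST tagged CIB1 binding a fluorescein labelled alphaIIb integrin peptide tracer; top concentration of the series differs between compounds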
Outline: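 CIB1-GST (1 uM final) and compound incubated 15 min at room temperature before adding FITC-alphaIIb peptide tracer (100 nM final). Competition for binding read by fluorescence polarization (ex 480, em 540) after another 15 min at room temperature.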

[2] = Primary qHTS for inhibitors of nuclear receptor binding SET domain protein 2 (NSD2) in an isogenic RCH-ACV NSD2 p.E1099K mutant (9B) (AID 1645876); conditions: RCH-ACV NSD2 E1099K (9B) viability, CellTiter-Glo, 72 h; series mostly up to 44.9 µM; note: nearly all actives have a fitted effect of over 70% in size
[3] = Primary qHTS for inhibitors of nuclear receptor binding SET domain protein 2 (NSD2) in an RCH-ACV wild type WT cells (2C) (AID 1645877); conditions: RCH-ACV (leukaemia line) NSD2 WT (2C) viability, CellTiter-Glo, 72 h; series mostly up to 44.9 µM; note: nearly all actives have a fitted effect of over 70% in size
% is set by controls: 0 for no effect and ±100 for the full control effect.

Calcium and integrin-binding protein 1 (Homo sapiens), sequence (Q99828 whole entry, looked up): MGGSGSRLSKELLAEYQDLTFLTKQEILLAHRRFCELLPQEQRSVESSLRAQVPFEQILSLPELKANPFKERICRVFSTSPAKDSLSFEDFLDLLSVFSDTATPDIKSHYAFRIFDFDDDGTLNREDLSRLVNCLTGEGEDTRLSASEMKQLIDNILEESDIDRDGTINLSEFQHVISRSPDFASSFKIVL

CC1(C)CCC[C@@]2(C)[C@H]1[C@H](O)C=C(CO)[C@]2(O)CO
inactive: Potency [1] | Potency [2] | Potency [3]

OCC(O)C(c1c[nH]c2ccccc12)c1c[nH]c2ccccc12 (stereo not drawn)
inactive: Potency [1] | Potency [2] | Potency [3]

CC(=O)OC12CC(C)C(O)C1/C=C(/COC1OC(CO)C(O)C(O)C1O)CCC1C(/C=C(\C)C2=O)C1(C)C (stereo not drawn)
inactive: Potency [1] | Potency [2] | Potency [3]

CC/C=C\[C@H](O)[C@H](O)C1=C(C)C(=O)[C@]2(O1)C(=O)N[C@@](O)(C(=O)c1ccccc1)[C@@H]2O
inactive: Potency [1] | Potency [2] | Potency [3]

CC(C)(O)/C=C/C(=O)[C@](C)(O)[C@H]1[C@H](O)C[C@@]2(C)[C@@H]3CC=C4[C@@H](C=C(O[C@@H]5O[C@H](CO)[C@@H](O)[C@H](O)[C@H]5O)C(=O)C4(C)C)[C@]3(C)C(=O)C[C@]12C
inactive: Potency [1] | Potency [2] | Potency [3]

C=C1CC23CC1CCC2C12OC(=O)C(C)(C(O)C(O)C1O)C2C3C(=O)O (stereo not drawn)
inactive: Potency [1] | Potency [2] | Potency [3]

C/C=C/C=C/C=C/C(=O)N(C)C(C(=O)NC(C)C(=O)N1CCCC1C(N)=O)C(C)C (stereo not drawn)
inactive: Potency [1] | Potency [2] | Potency [3]

C=C(COC(=O)CC(C)C)C1Cc2cc(C(C)=O)ccc2O1 (stereo not drawn)
inactive: Potency [1] | Potency [2] | Potency [3]

NC(=O)C(O[C@@H]1O[C@H](CO[C@@H]2O[C@H](CO)[C@@H](O)[C@H](O)[C@H]2O)[C@@H](O)[C@H](O)[C@H]1O)c1ccccc1 (stereo partly drawn)
inactive: Potency [1] | Potency [2] | Potency [3]

O=C(OCC(O)CO[C@@H]1O[C@H](C(=O)O)[C@@H](O)[C@H](O)[C@H]1O)c1ccccc1 (stereo partly drawn)
inactive: Potency [1] | Potency [2] | Potency [3]

CC(C)C1(O)NC(=O)C(CC2(O)c3ccccc3N3C(=O)C(C)(C)NC32)n2c1nc1ccccc1c2=O (stereo not drawn)
inactive: Potency [1] | Potency [2] | Potency [3]

C=C(C)[C@@]1(O)C[C@@]2(C)C(=CC1=O)CC[C@@H](O)[C@@H]2C
inactive: Potency [1] | Potency [2] | Potency [3]

C/C=C1\[C@H](O[C@@H]2O[C@H](CO)[C@@H](O)[C@H](O)[C@H]2O)OC=C(C(=O)O)[C@H]1CC(=O)OCCc1ccc(O)cc1
inactive: Potency [1] | Potency [2] | Potency [3]

Cc1ccc(-c2c(-c3nn(C)c4ncnc(N5CC[C@H](N6CCCCC6)C5)c34)cnn2C)cc1
inactive: Potency [1] | Potency [2] | Potency [3]

C=C1C(O)C(OC(=O)c2ccccc2)C2C(C)(C(=O)O)CCCC2(C)C1CC/C(C)=C\CO (stereo not drawn)
inactive: Potency [1] | Potency [2] | Potency [3]

COc1cc(C(O)C2COC(c3ccc(OC4OC(CO)C(O)C(O)C4O)c(OC)c3)C2CO)ccc1O (stereo not drawn)
inactive: Potency [1] | Potency [2] | Potency [3]

C=C1CC/C=C(/C(=O)O)CCC2C1CC2(C)C (stereo not drawn)
inactive: Potency [1] | Potency [2] | Potency [3]

CC1(CO)CCCC2(C)C3COC(=O)C3=CC(O)C12 (stereo not drawn)
inactive: Potency [1] | Potency [2] | Potency [3]

CC(C)(O)C1CCC2(C)CCCC(C)(O)C2C1 (stereo not drawn)
inactive: Potency [1] | Potency [2] | Potency [3]

C=C1[C@H](OC(C)=O)[C@H]2[C@@H](OC(C)=O)C(C)C[C@]2(OC(C)=O)C(=O)[C@H](C)/C=C/C(C)(C)C(=O)[C@H](OC(=O)C(C)C)[C@H]1OC(C)=O (stereo partly drawn)
inactive: Potency [1] | Potency [2] | Potency [3]

CC1=C2C(=O)C=C(CO)C2C2OC(=O)C(CS(=O)(=O)O)C2C(OC(=O)Cc2ccc(O)cc2)C1 (stereo not drawn)
inactive: Potency [1] | Potency [2] | Potency [3]

O=C(CCc1ccccc1)c1c(O)c([C@@H]2O[C@H](CO)[C@@H](O)[C@H](O)[C@H]2O)c(O)c([C@@H]2O[C@H](CO)[C@@H](O)[C@H](O)[C@H]2O)c1O
inactive: Potency [1] | Potency [2] | Potency [3]

Cc1sc(C)c(C(=O)NC2(c3ccc(C(=O)O)cc3)CC2)c1Cc1ccc(C(F)(F)F)cc1
inactive: Potency [1] | Potency [2] | Potency [3]

CC12CC34CC(O)C5C(CO)(CO)CC(=O)CC5(C)C3CC1C2C4 (stereo not drawn)
inactive: Potency [1] | Potency [2] | Potency [3]

O=C(OCC1OC(Oc2ccc(O)cc2COC(=O)C2(O)C(O)CCC(=O)C2OC(=O)C2C=CCC2)C(OC(=O)C2C=CCC2)C(O)C1O)C1C=CCC1 (stereo not drawn)
inactive: Potency [1] | Potency [2] | Potency [3]

CC1CCC2(NC1)OC1C(O)C3C4CCC5CC(O[C@@H]6O[C@H](CO)[C@@H](O)[C@H](O)[C@H]6O[C@@H]6O[C@@H](C)[C@H](O)[C@@H](O)[C@H]6O)CCC5(C)C4CCC3(C)C1C2C (stereo partly drawn)
inactive: Potency [1] | Potency [2] | Potency [3]

C=CCc1cc(OC)c(OC(C)C(O)c2ccc(O)c(OC)c2)c(OC)c1 (stereo not drawn)
inactive: Potency [1] | Potency [2] | Potency [3]

COc1cc(CC2COC(c3ccc(OC4OC(CO)C(O)C(O)C4O)c(OC)c3)C2CO)ccc1O (stereo not drawn)
inactive: Potency [1] | Potency [2] | Potency [3]

CC(C)=CCC[C@](C)(O[C@@H]1O[C@H](CO)[C@@H](O)[C@H](O)[C@H]1O)[C@H]1CC[C@]2(C)[C@@H]1[C@H](O)CC1[C@@]3(C)CC[C@H](O)C(C)(C)C3[C@@H](O[C@@H]3O[C@H](CO)[C@@H](O)[C@H](O)[C@H]3O[C@@H]3O[C@@H](C)[C@H](O)[C@@H](O)[C@H]3O)C[C@]12C (stereo partly drawn)
inactive: Potency [1] | activity change, negative = viability loss [2] -2.5% [at 9.23 µM] | activity change, negative = cell killing [3] -9.19% [at 9.23 µM]

C[C@]12CC[C@@H]3c4ccc(O)cc4CC[C@H]3[C@@H]1C[C@@H](O[C@@H]1O[C@H](C(=O)O)[C@@H](O)[C@H](O)[C@H]1O)[C@@H]2O
inactive: Potency [1] | Potency [2] | Potency [3]

NC(Cc1c[nH]c2ccc(O)cc12)C(=O)O (stereo not drawn)
inactive: Potency [1] | Potency [2] | Potency [3]

COc1cc(/C=C/C(=O)OC[C@H]2O[C@@H](OC3CC(C)=C(C(=O)O)C(C)(C)C3)[C@H](O)[C@@H](O)[C@@H]2O)cc(OC)c1O (stereo partly drawn)
inactive: Potency [1] | Potency [2] | Potency [3]

COC(=O)C1=COC(O[C@@H]2O[C@H](CO)[C@@H](O)[C@H](O)[C@H]2O)[C@@H]2[C@@](C)(O)[C@@H](OC(=O)/C=C/c3ccccc3)C[C@]12O (stereo partly drawn)
inactive: Potency [1] | Potency [2] | Potency [3]

C[C@H](/C=C/[C@@]1(O)[C@H](C)CC(=O)CC1(C)C)O[C@@H]1O[C@H](CO[C@@H]2OC[C@@H](O)[C@H](O)[C@H]2O)[C@@H](O)[C@H](O)[C@H]1O
inactive: Potency [1] | Potency [2] | Potency [3]

CC1(C)CC[C@]2(C(=O)O)CC[C@]3(C)C(=CCC4[C@@]5(C)CC[C@H](O[C@@H]6O[C@H](C(=O)O)[C@@H](O)[C@H](O)[C@H]6O)C(C)(C)C5CC[C@]43C)C2C1 (stereo partly drawn)
inactive: Potency [1] | Potency [2] | Potency [3]

COc1cc(C(=O)OC[C@@]2(O)CO[C@@H](O[C@H]3[C@H](Oc4ccc(O)cc4)O[C@H](CO)[C@@H](O)[C@@H]3O)[C@@H]2O)cc(OC)c1O
inactive: Potency [1] | Potency [2] | Potency [3]

COCC1OC(OC(C)(C)C2CCC3(C)C=C(C4CCC5C4(C)CC(O)C4OC(C(C)(C)O)CCC45C)CCC3O2)C(NC(C)=O)C(O)C1O (stereo not drawn)
inactive: Potency [1] | Potency [2] | Potency [3]

C[C@@H]1[C@H]2[C@H](O[C@@H]3O[C@H](CO)[C@@H](O)[C@H](O)[C@H]3O)OC=C(C(=O)O)[C@H]2C[C@@H]1OC(=O)/C=C/c1ccc(O)cc1
inactive: Potency [1] | Potency [2] | Potency [3]

O=C(O)c1ccc(NC(=O)[C@H](CC2CCCC2)n2cnc(C(F)(F)F)c2)nc1
inactive: Potency [1] | Potency [2] | Potency [3]

O=C(/C=C/c1ccc(O)cc1)O[C@H]1[C@H](OC2CCCCC2O)O[C@H](CO)[C@@H](O)[C@@H]1O (stereo partly drawn)
inactive: Potency [1] | Potency [2] | Potency [3]

CC(C)=CCc1cc(O[C@@H]2O[C@H](CO[C@@H]3OC[C@](O)(CO)[C@H]3O)[C@@H](O)[C@H](O)[C@H]2O)ccc1O
inactive: Potency [1] | Potency [2] | Potency [3]

C[C@]1(OC(=O)/C=C/c2ccc(O)cc2)C[C@@H](O)[C@]2(O)C=CO[C@@H](O[C@@H]3O[C@H](CO)[C@@H](O)[C@H](O)[C@H]3O)C12 (stereo partly drawn)
inactive: Potency [1] | Potency [2] | Potency [3]

CC1=CC23[C@H](C=C(C(=O)O)[C@@H]2COC(=O)[C@]3(O)CO)[C@@H]1C (stereo partly drawn)
inactive: Potency [1] | Potency [2] | Potency [3]

CC(=O)OC1C(O)C(C)(O)C(/C=C/C(=O)O)C2(C)CCCC(C)(C)C12 (stereo not drawn)
inactive: Potency [1] | Potency [2] | Potency [3]

COc1cc(/C=C/C(=O)O[C@H]2C[C@@H]3C(C(=O)O)=CO[C@@H](O[C@@H]4O[C@H](CO)[C@@H](O)[C@H](O)[C@H]4O)[C@@H]3[C@H]2C)ccc1O
inactive: Potency [1] | Potency [2] | Potency [3]

CC1(C)CC[C@]2(C(=O)O[C@@H]3O[C@H](CO[C@@H]4O[C@H](CO[C@@H]5O[C@H](CO)[C@H](O)[C@H](O)[C@H]5O)[C@@H](O)[C@H](O)[C@H]4O)[C@@H](O)[C@H](O[C@@H]4O[C@H](CO)[C@@H](O)[C@H](O)[C@H]4O)[C@H]3O)[C@H](O)C[C@]3(C)C(=CCC4[C@@]5(C)CC[C@H](O[C@@H]6OC[C@@H](O)[C@H](O)[C@H]6O)[C@@](C)(C(=O)O)C5CC[C@]43C)[C@@H]2C1 (stereo partly drawn)
inactive: activity change, negative = inhibition [1] 3.63% [at 12.4 µM] | outcome [2] inactive [at 9.23 µM] | outcome [3] inactive [at 9.23 µM]

C/C=C1/[C@H](O[C@@H]2O[C@H](CO)[C@@H](O)[C@H](O)[C@H]2O)OC=C(C(=O)OC)[C@H]1CC(=O)OCCc1ccc(O)c(O)c1
inactive: Potency [1] | Potency [2] | Potency [3]

CC(C)(Oc1ccc(-c2nc3cc(Cl)ccc3s2)cc1)C(=O)O
inactive: Potency [1] | Potency [2] | Potency [3]

CC1(C)OC(=O)CC(O)C2(C)C1CC(=O)C1(C)C2C(O)CC2(C)C(c3ccoc3)OC(=O)C3OC321 (stereo not drawn)
inactive: Potency [1] | Potency [2] | Potency [3]

COC(=O)C1=COC(OC2OC(CO)C(O)C(O)C2O)C2C(COC(=O)/C=C/c3ccc(O)cc3)C(O)C(O)C12 (stereo not drawn)
inactive: Potency [1] | Potency [2] | Potency [3]

C=C(C)C1CCC2(C(=O)OC3OC(COC4OC(CO)C(O)C(O)C4O)C(OC4OC(C)C(O)C(O)C4O)C(O)C3O)CCC3(C(=O)O)C(CCC4C5(C)CCC(=O)C(C)(C)C5CCC43C)C12 (stereo not drawn)
inactive: Potency [1] | outcome [2] inactive [at 9.23 µM] | outcome [3] inactive [at 9.23 µM]
